Screens deposited in PubChem BioAssay by National Center for Advancing Translational Sciences (NCATS).
Shown are actives, neighbours in structure and some others; about 6.2% of the full set was active somewhere.
HCMV inh: inhibitors of human cytomegalovirus; HFF cells, HCMV-luciferase reporter, 72 h; hits give low values; activity change, negative = inhibition, % at 57.5 µM; 410,000 tested, 4.5% active; in the data active means activity change below about -60%; inconclusive means no clear call, values can overlap the other calls; inactive means above about -39%
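Two compound doses tested in HFFs infected with HCMV-luciferase, MOI 1 PFU/cell, 72 h at 37C. Lysate luminescence read with OneGlo; data normalized against buffer-only and 10uM Salinomycin inhibitor controls.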
Lassa entry inh: blocks Lassa virus binding to or entry into cells; Lassa virus pseudotype entry inhibition, cell reporter; 300,000 tested, 1.2% active; Potency, µM (series often up to 37.9 µM), for inactives: top-dose activity change, negative = inhibition, actives largely listed as inhibitors; calls by dose curve; tested in HEK293 cells; further: potency means the concentration at half of the fitted maximal effect; nearly all actives have a fitted effect of over 50% in size
Marburg entry inh: Marburg virus entry inhibition; Marburg virus pseudotyped entry inhibition, cell reporter; Potency, µM (titrated, usually from 37.8 µM), for the others: top-dose activity change, negative = inhibition, usual class: inhibitors; 300,000 tested, 1.8% active; calls by dose curve; tested in HEK293 cells; further: potency means the concentration at half of the fitted maximal effect
FMDV antiviral: antivirals against foot and mouth disease virus; FMDV antiviral cell-based qHTS; AID 1159524; 410,000 tested, 1.2% active; Potency, µM (top dose mostly 57.9 µM), without a hit: top-dose activity change, negative = inhibition, usual class: inhibitors; calls by dose curve; tested in HEK293T cells; further: read-out not given here; potency means the concentration at half of the fitted maximal effect; nearly all actives have a fitted effect of over 45% in size
* hit, by the source's call; [ ] = dose if it differs, or a comment. On the % scale 0 is the no-effect control and ±100 the full control effect.

Results for O=C1CN(C(=O)COC(=O)c2cccc(S(=O)(=O)NCc3ccccc3)c2)c2ccccc2N1 ?
HCMV inh: 28; Lassa entry inh: -3%; Marburg entry inh: -19%; FMDV antiviral: 22%

What do the screens show for `CC(=O)Nc1ccc2nc(-c3ccncc3)[nH]c2c1`?
HCMV inh: 49; Lassa entry inh: -6%; Marburg entry inh: -2%; FMDV antiviral: 2%

Results for CC(C)(C)N(Cc1ccccc1)C(=O)CCc1ccccc1 ?
HCMV inh: inconclusive; Lassa entry inh: 29%; Marburg entry inh: inconclusive; FMDV antiviral: inconclusive

How did Cc1sc2ncnc(N3CCC(C(=O)Nc4ccccc4C(C)(C)C)CC3)c2c1C do in these assays?
HCMV inh: -36; Lassa entry inh: -3%[46.1 µM]; Marburg entry inh: inconclusive; FMDV antiviral: 25µM*

How did COc1ccc(CN2Cc3ccccc3OC(c3ccccc3OC)C2)c(O)c1 (stereo not given) do in these assays?
FMDV antiviral: -14%

Results for CS(=O)(=O)N1CCN(c2ccccc2NC(=O)CSc2ccc(Cl)cc2)CC1 ?
HCMV inh: -11; Lassa entry inh: -20%; Marburg entry inh: inconclusive; FMDV antiviral: inconclusive

What do the screens show for `CNC(=O)Oc1ccc(-c2cn3cc(Cl)ccc3n2)cc1`?
HCMV inh: inconclusive; Lassa entry inh: 7.3µM*; Marburg entry inh: 8.2µM*; FMDV antiviral: inconclusive

What do the screens show for `Nn1c(SCc2ccccc2)nc2c(cnn2-c2ccccc2)c1=O`?
HCMV inh: 29; FMDV antiviral: 22%

How did CC(=O)c1ccc(N2CCN(S(=O)(=O)c3ccc(-c4cc(C(F)(F)F)on4)s3)CC2)cc1 do in these assays?
HCMV inh: -16; Lassa entry inh: 5%[46.1 µM]; FMDV antiviral: -18%

How did CN(C)c1ccc(C(=O)OCC(=O)N2CCCC2)cc1 do in these assays?
HCMV inh: 7; Lassa entry inh: -3%; Marburg entry inh: inconclusive; FMDV antiviral: 42%

Results for COc1ccc2cc3c(N)nn(C(=O)C4CCC(C(C)(C)C)CC4)c3nc2c1 (stereo not given) ?
HCMV inh: -79*; Lassa entry inh: 7%; Marburg entry inh: 10%; FMDV antiviral: -22%

How did O=C1C=C(N2CCOCC2)c2ccccc2C1=O do in these assays?
HCMV inh: -97*; Lassa entry inh: inconclusive; Marburg entry inh: 2.5µM*; FMDV antiviral: inconclusive

Results for c1ccc(C2=Nn3c(nnc3-c3cccs3)SC2)cc1 ?
HCMV inh: 69; Lassa entry inh: -13%; Marburg entry inh: -1%[14.2 µM]; FMDV antiviral: -15%

How did COc1cc(Nc2nc(SCC(=O)c3ccc(Br)cc3)nc3ccccc23)cc(OC)c1 do in these assays?
HCMV inh: -62*; Lassa entry inh: -22%[46.1 µM]; FMDV antiviral: inconclusive

What do the screens show for `CSc1ccc(Cl)c(C(=O)OCC(=O)N(C)CCC#N)c1`?
HCMV inh: -23; FMDV antiviral: -12%

How did COC(=O)C1=C(C)N(Cc2cccc(C(F)(F)F)c2)C(=NCc2ccc(C(F)(F)F)cc2)NC1c1cccc(F)c1 (stereo not given) do in these assays?
HCMV inh: -99*

What do the screens show for `Cc1cc(-n2c(C)nc3ccccc3c2=O)ccc1NC(=O)c1ccccc1[N+](=O)[O-]`?
HCMV inh: -10; Lassa entry inh: 17%[46.1 µM]; FMDV antiviral: inconclusive

Results for CN(Cc1ccccc1)C(=O)CSc1nc2c(c(C(F)(F)F)n1)CCc1ccccc1-2 ?
HCMV inh: 20; Lassa entry inh: -17%; Marburg entry inh: -25%; FMDV antiviral: 113%

Results for COCC1CCCCN1C(=O)c1cc(COc2ccc3ncccc3c2)on1 (stereo not given) ?
HCMV inh: -84*; FMDV antiviral: inconclusive

Results for CCOC(=O)C1C(c2cccc(Cl)c2Cl)NC(=O)NC1(O)C(F)(F)F (stereo not given) ?
HCMV inh: 6; Lassa entry inh: 1%; Marburg entry inh: inconclusive; FMDV antiviral: -8%

What do the screens show for `Cc1cc(C)c(C#N)c(SCc2cn3c(C)cccc3n2)n1`?
HCMV inh: -63*; Lassa entry inh: 0%; Marburg entry inh: 7%; FMDV antiviral: -17%

Results for CCOc1ccccc1NC(=O)c1c(NC(=O)Cc2ccccc2)sc2c1CCCC2 ?
HCMV inh: 19; Lassa entry inh: -7%[46.1 µM]; FMDV antiviral: 5%

What do the screens show for `Cc1cc(N2CCOCC2)ccc1/C=C\[N+](=O)[O-]`?
HCMV inh: -98*; Lassa entry inh: 21µM*; Marburg entry inh: inconclusive; FMDV antiviral: inconclusive

Results for COc1ccc2cc3c(N)nn(C(=O)c4ccc(F)cc4Cl)c3nc2c1 ?
HCMV inh: -70*; Lassa entry inh: -3%[46.1 µM]; Marburg entry inh: -7%[46.1 µM]; FMDV antiviral: -14%

What do the screens show for `O=C(c1ccccc1)N1CCCN(c2nccc(C(F)(F)F)n2)CC1`?
HCMV inh: -29; Lassa entry inh: 15%[46.1 µM]; Marburg entry inh: 0%[46.1 µM]; FMDV antiviral: -6%

What do the screens show for `COC(=O)c1ccc(NC(=O)c2nn(C)c3c2COc2ccccc2-3)cc1`?
HCMV inh: -71*; Lassa entry inh: inconclusive; Marburg entry inh: inconclusive; FMDV antiviral: inconclusive

What do the screens show for `c1ccc(-n2cccc2CNC2CCCCC2)cc1`?
Lassa entry inh: 2%; Marburg entry inh: 21µM*

Results for O=C(Nc1ccccc1O)/C(=C\c1ccccc1)NC(=O)c1ccccc1 ?
HCMV inh: -9; Lassa entry inh: 23%[46.1 µM]; Marburg entry inh: 26%[46.1 µM]; FMDV antiviral: 12%

How did CCOC(=O)c1ccc(NC(=O)c2nccnc2C(=O)O)cc1 do in these assays?
HCMV inh: -75*; FMDV antiviral: -5%

What do the screens show for `COCCn1c(-c2cccc([N+](=O)[O-])c2)nc2c1c(=O)[nH]c(=O)n2Cc1ccccc1`?
HCMV inh: -87*; Lassa entry inh: inconclusive; Marburg entry inh: inconclusive; FMDV antiviral: -14%

How did CC(C)Cn1c(N)c(C(=O)COC(=O)c2c(F)cccc2F)c(=O)n(C)c1=O do in these assays?
HCMV inh: -30; FMDV antiviral: inconclusive

What do the screens show for `COC(C(=O)Nc1ccc(S(=O)(=O)Nc2ccc(F)cc2)cc1)c1ccccc1` (stereo not given)?
HCMV inh: -62*; Lassa entry inh: inconclusive; Marburg entry inh: 7.9µM*; FMDV antiviral: 6%

How did CCOc1ccccc1NC(=S)Nc1ncccc1C do in these assays?
HCMV inh: -61*; Lassa entry inh: inconclusive; Marburg entry inh: inconclusive; FMDV antiviral: 5%

What do the screens show for `c1csc(C2=Nn3c(nnc3-c3ccncc3)SC2)c1`?
HCMV inh: -81*; Lassa entry inh: -4%; Marburg entry inh: -26%; FMDV antiviral: -18%

Results for CC(C)c1ccc(S(=O)(=O)c2nnn3c2nc(NCC2CCCO2)c2ccccc23)cc1 (stereo not given) ?
FMDV antiviral: 6%

How did Cc1nnc(SCC(=O)Nc2ccc([N+](=O)[O-])cc2)n1C do in these assays?
HCMV inh: -31; FMDV antiviral: -1%

Results for COc1cc(OC)c(NC(=O)CCCn2nc(C)c3sc4ccccc4c3c2=O)cc1Cl ?
HCMV inh: -18; Lassa entry inh: inconclusive; Marburg entry inh: 3.2µM*; FMDV antiviral: -12%

Results for Cc1nc2c(c(=O)c3ccccc3n2C)c(=O)n1C1CCCCCC1 ?
HCMV inh: -17; Lassa entry inh: 15%; Marburg entry inh: inconclusive; FMDV antiviral: 24%
